Compound activity from PubChem BioAssay.
Pf apPOL inh – Pf-apPOL inhibitors, biochemical, fluorescence | Plasmodium falciparum apicoplast DNA polymerase (apPOL) | Recombinant Pf-apPOL, molecular beacon fluorescence, 1.5 h | inhibition, % at 10 µM | 210,000 tested, 0.25% active | AID 1794808, 2022
mHTT CaM bind – mutant huntingtin-calmodulin interaction inhibitors – biochemical, AlphaScreen, primary screen. P42858. AlphaScreen His-mHTT/GST-CaM binding, luminescence. inhibition, % at 15 µM. 190,000 tested, 3.6% active. AID 1671202, 2021;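 also: 0% = both proteins with DMSO and 100% = one protein alone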
Active calls of the source: *; i = inactive; . = not tested or not shown. Compounds with a hit are over-represented: about 3.6% of the library has one in this group of screens. Rule as the data show it: active = inhibition above about 50%; inactive = the rest.

SMILES | Pf apPOL inh | mHTT CaM bind
O=C(Cc1ccccc1)N1CCN(c2nc(CN3CCCCC3)cs2)CC1 | -1 | 34
CC(C)Cn1c(=O)c2c(ncn2C(C)C)n(-c2ccc(F)cc2)c1=O | -4 | -2
COc1ccccc1CNC(=O)C1CCN(c2nccc(C)n2)CC1 | -1 | -12
Oc1ccc2ccccc2c1Sc1c(O)ccc2ccccc12 | . | 59*
COc1ccccc1NC(=O)CN(C)S(=O)(=O)c1ccc2[nH]c3c(c2c1)CCCC3 | -1 | 46
COc1ccc(-c2csc(N)n2)cc1OC | -2 | 18
COc1ccccc1NC(=O)CN(c1ccc(Cl)cc1C)S(C)(=O)=O | 1 | -5
NS(=O)(=O)c1ccc(C23CC4CC(CC(C4)C2)C3)cc1 | -5 | 7
Cc1cc2c(c(=O)[nH]1)C(=O)O/C2=C\c1cc2c(cc1Br)OCO2 | -5 | -2
O=[N+]([O-])c1ccc(CNc2ccc(F)c(F)c2)cc1 | -3 | 8
COc1ccc(C2CC(c3cccc(F)c3)=NN2C(=O)CN2CCC(C)CC2)cc1 (centres undefined) | -6 | 23
O=C(NCc1ccc(Cl)cc1)C1CCN(c2nnc3ccccn23)CC1 | -10 | 1
Cc1cc(OCC(=O)NCc2cccnc2)ccc1Cl | -10 | -3
CC1CCCC2(C1)OCC(C(=O)N1CCOCC1)N2C(=O)Cc1ccccc1 (centres undefined) | 1 | 6
CCCCN(CCCNC(=O)C1CC(=O)N(CCc2ccccc2)C1)c1ccccc1 (centres undefined) | 2 | 80*
Cc1cccc(NC(c2cccc([N+](=O)[O-])c2)c2ccc3ccc(C)nc3c2O)n1 (centres undefined) | -10 | 70*
CNC(=O)c1cc2cc(Cl)ccc2[nH]1 | -5 | 2
O=C1C(=Cc2ccncc2)Oc2cc(OC(=O)C3CCCCC3)ccc21 | -6 | 6
COc1ccccc1/C=C1\N=C(c2ccc(OC)c(OC)c2)N(c2ccc(OC)c(OC)c2)C1=O | -2 | -19
COc1cc(/C=C2\C(=O)ON=C2C)cc(Cl)c1OCc1ccccc1F | -5 | 60*
COc1ccc(C(=O)N2CC(=O)Nc3ccc(C)cc3C2c2ccc(F)cc2)cc1OC (centres undefined) | -7 | 25
COc1ccc2c(c1)C(C)(C)C1(C=Cc3cc([N+](=O)[O-])cc(OC)c3O1)N2C (centres undefined) | 3 | 61*
Cc1cc2cc(CNC(=O)c3c(F)cccc3Cl)ccc2n1C | -23 | 4
C=CCN(CC=C)S(=O)(=O)c1nc2nc(C)cc(C)n2n1 | 0 | 3
COc1ccc(C(=O)N2CCc3c(c(C(=O)NCc4ccccc4)nn3C)C2)cc1 | -10 | 56*
SMILES | Pf apPOL inh | mHTT CaM bind
O=C(NCc1cccnc1)c1ccc(NC(=O)C2CC2)cc1N1CCCCCC1 | -1 | 9
COc1ccc(S(=O)(=O)N2CCN(c3cccc(Cl)c3)CC2)cc1 | -16 | -8
O=C(NC1CC1)c1nc(-c2ccncc2)cs1 | -3 | -7
CCOc1ccc(NC(=O)C2CC(=O)N(CCc3c[nH]c4ccc(Cl)cc34)C2)cc1 (centres undefined) | 2 | 99*
O=c1[nH]c2ccc(Cl)cc2c(-c2ccccc2)c1CN1CCCCC1 | 0 | 100*
COc1ccc(-c2csc3c(=O)n(Cc4ccccn4)cnc23)cc1 | -4 | -26
COc1ccc(C2CC(c3cccc(Br)c3)Nc3ncnn32)c(OC)c1OC (centres undefined) | -4 | 60*
CC(C)c1nc(N2CCCC2=O)sc1C(=O)N1CCN(c2ccccc2F)CC1 | -3 | 55*
Cc1cc(NC(=O)Cn2c(=O)n(-c3cc(F)ccc3F)c(=O)c3sccc32)n[nH]1 | -5 | 2
O=C(c1cccc(F)c1)N1CCCC(c2ccnc(-c3ccc(F)cc3)n2)C1 (centres undefined) | -5 | 54*
COc1ccc(-c2nc3cc(C(C)(C)C)ccc3o2)cc1O | 4 | 61*
O=C(c1ccc(F)cc1)N1CCC(N2CCC(C(=O)N3CCOCC3)CC2)CC1 | -5 | 1
COCCn1c(C2CCN(C(=O)Nc3cc(F)ccc3F)C2)nc2cccnc21 (centres undefined) | -8 | 1
O=C(O)C1Nc2c(O)ccc(Br)c2C2C=CCC12 (centres undefined) | -2 | 100*
Cc1ccc(NC(=O)CSc2nc3nc(C)cc(C)n3n2)c(Cl)c1 | -12 | 21
CSc1nnc(-c2nn(C)c3c2CN(C(=O)C2CCCC2)CC3)n1C | 1 | 6
O=c1nc2s/c(=C\c3cccc([N+](=O)[O-])c3)c(=O)n2nc1-c1ccccc1 | -1 | 0
N#CCC(N)=Nc1sc2c(c1C#N)CCCC2 | 6 | 67*
CCCC1c2cccn2CCN1C(=O)Nc1ccc(C)c(F)c1 (centres undefined) | 3 | 51*
O=C1c2ccccc2C(O)(Cc2ccccc2)N1CC1CCCO1 (centres undefined) | -5 | -5
Cc1ccnc(N2CCCC(C(=O)NC3CCCCCCC3)C2)n1 (centres undefined) | 0 | -12
Nc1cc(=O)[nH]c(SCCOc2ccc(Cl)cc2)n1 | -10 | 100*
O=[N+]([O-])c1cnc(N2CCCCC2)nc1 | . | -3
